Results taken from ChEMBL document CHEMBL4888484, “Replenishing the malaria drug discovery pipeline: Screening and hit evaluation of the MMV Hit Generation Library 1 (HGL1) against asexual blood stage Plasmodium falciparum ,using a nano luciferase reporter read-out” (2022).
Screen size: about 4,800 compounds; about 410 (8.5%) showed an effect of 50% or more. The full list was thinned out, with strong results kept by preference.

Test system: Plasmodium falciparum
Assay: Confirmatory screen in NF54 pLDH assay, in single point, at 2uM, 72h
Format: functional, Erythrocyte
Settings: timepoint 72 hour

Compound | % Inhibition
CC1=NN(c2nc(C)cc(O)n2)C(=O)C1 | -6%
Cc1onc(N)c1S(=O)(=O)Nc1ccncc1 | -2%
Cc1noc(Cn2c(=O)c3ccccc3n(CC(=O)Nc3cccc(Cl)c3C)c2=O)n1 | 2%
CC(=O)Nc1ccc(C)cc1S(=O)(=O)N1CC=C(c2c(C)n(Cc3ccccc3C)c3ccccc23)CC1 | 90%
COc1ccc(Nc2nnc(/C=C/c3ccccc3)c(=O)n2N)cc1 | 16%
CCC(=O)N1CCc2sc(S(=O)(=O)N3CCN(c4cc(C)ccc4C)CC3)cc2C1 | 38%
Cc1ocnc1C(=O)N[C@H]1CCN(c2ccc(Cl)c(F)c2)C1=O | 7%
CC(=O)Nc1cccc(NC(=O)Cn2c(=O)n(CCc3cccs3)c(=O)c3ccccc32)c1 | 10%
CCc1nc2c(C(=O)N3CCOc4c(C)cc(C)cc43)ccnc2[nH]1 | 60%
COc1ccc2cc3n(c2c1)C[C@](C(=O)NC1CCCCCC1)(c1ccccc1)N(Cc1ccccc1Cl)C3=O | 13%
Cc1cc(=O)n(CC(=O)Nc2ccc(Cl)c(C(F)(F)F)c2)c(-c2ccc(F)cc2)n1 | 0%
CC(=O)c1cccc(NC(=O)c2nonc2C)c1 | -11%
Cc1nn(CCOc2ccccc2)c(=O)n1-c1ccc(C(C)C)cc1 | 14%
COc1ccc2oc(-c3ccc(CNC(=O)c4cccnc4)cc3)nc2c1 | 6%
O=C1OCc2cc(NC(=O)[C@@H]3COc4ccccc4O3)ccc21 | 10%
COc1cc(OC)cc(C2(O)CCN(C(=O)CCc3ccccc3F)CC2)c1 | -20%
Cc1ccnc(CNC(=O)N[C@H]2CCc3ccc(F)cc32)c1 | -12%

Compound | % Inhibition
O=C(CNC(=O)c1ccc(C(F)(F)F)cc1)Nc1cnc2c(c1)COCC2 | 4%
CCc1cc(C(=O)N2CCCCCC2)c2c(C3CC3)nn(-c3ccc(F)cc3)c2n1 | 5%
O=C(O)C1CCC(=O)N(C2CC2)C1c1ccccc1 (centres undefined) | 10%
Cc1cc2[nH]ncc2cc1NC(=O)c1ccco1 | 9%
COc1ccc(C(C)(C)C(=O)N(C)Cc2cn(C)nc2C(C)C)cc1 | 13%
COc1ccc(C)cc1NC(=O)N1CC(c2nc(C(C)C)nn2C)C1 | 1%
Cn1cc(C(C(=O)O[C@@H]2C[C@@H]3CC[C@@]2(C)C3(C)C)c2cn(C)c3ccccc23)c2ccccc21 | 3%
CC[N+](CC)(CC(=O)OC1CC2CCC1(C)C2(C)C)CC(=O)OC1CC2CCC1(C)C2(C)C (centres undefined) | 92%
Cc1cc(C)n(S(=O)(=O)c2cccc3cccnc23)n1 | -10%
CCCn1nnc(N(C(=O)c2cc(Br)cc(C)c2OC)C(=O)c2cc(Br)cc(C)c2OC)n1 | 0%
O=C(c1cc(-c2ccncc2)on1)N1CCOC2(CCCCCC2)C1 | 8%
Cc1ccc(-c2ccc(=O)n(CCC(=O)N3CCN(C4CCCCC4)CC3)n2)cc1 | 0%
Cc1nn(C)c(N)c1C(=O)N(C1CCC1)C1CCC1 | -16%
Cc1c(Br)c(C)n(NC(=O)c2cnn(Cc3ccccc3)c2)c(=O)c1C#N | -15%
COc1cccc(-c2nc(C)c(C(=O)Nc3nc(C(C)C)n[nH]3)s2)c1 | 10%
Cc1cc(C)cc(CN2CCCN(c3ccc(C)cc3NC(=O)Cc3ccc(F)cc3)C2=O)c1 | 13%
c1ccc(-c2c[nH]c([C@H]3CCCN(c4ncnc5[nH]ncc45)C3)n2)cc1 | -7%
